Only a part of the results of these assays is listed, not drawn at random.
Each molecule was assayed against T1, Protein RecA (Mycobacterium tuberculosis) (UniProt P9WHJ3) (assay: M. tuberculosis H37Rv growth inhibition, dose response, strain H37Rv (AID 489010);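 further: whole Mycobacterium tuberculosis cells grown in culture and not purified RecA protein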).
T1 sequence (whole entry): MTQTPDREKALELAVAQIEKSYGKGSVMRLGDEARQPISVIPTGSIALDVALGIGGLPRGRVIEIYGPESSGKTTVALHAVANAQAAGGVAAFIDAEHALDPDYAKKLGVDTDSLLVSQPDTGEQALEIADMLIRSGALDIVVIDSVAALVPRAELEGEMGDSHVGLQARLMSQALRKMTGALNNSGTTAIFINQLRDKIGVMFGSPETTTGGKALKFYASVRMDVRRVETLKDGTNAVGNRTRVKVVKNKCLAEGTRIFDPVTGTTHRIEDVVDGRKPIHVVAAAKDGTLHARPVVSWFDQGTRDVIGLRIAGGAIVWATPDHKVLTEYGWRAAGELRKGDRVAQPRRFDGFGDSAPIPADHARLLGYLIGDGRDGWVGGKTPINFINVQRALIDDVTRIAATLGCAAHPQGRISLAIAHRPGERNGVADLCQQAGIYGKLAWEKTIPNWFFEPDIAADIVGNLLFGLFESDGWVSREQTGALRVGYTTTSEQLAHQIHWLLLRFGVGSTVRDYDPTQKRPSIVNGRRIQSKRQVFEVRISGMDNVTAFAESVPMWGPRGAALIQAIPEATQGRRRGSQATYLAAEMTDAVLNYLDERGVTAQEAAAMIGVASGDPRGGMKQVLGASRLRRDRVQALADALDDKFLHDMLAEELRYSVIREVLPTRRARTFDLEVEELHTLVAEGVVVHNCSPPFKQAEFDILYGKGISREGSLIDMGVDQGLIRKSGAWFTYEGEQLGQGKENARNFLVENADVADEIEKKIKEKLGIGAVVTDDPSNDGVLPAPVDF
Format: functional

Compound	IC90
Cc1cc(C)cc(Cn2ncc(Cl)c(Cl)c2=O)c1	25.7 µM (active)
Cc1cccc(Cn2nnc3c2C(=O)c2ccccc2C3=O)c1	52.6 µM (active)
COC(=O)c1sc(-c2ccc(C(C)(C)C)cc2)cc1NC(=O)/C=C/C(=O)O	42.7 µM (active)
Cc1ccc(Sc2ccc(NC(=O)CCl)cc2)c(C)c1	66.3 µM (active)
Clc1ccc(-n2nnnc2Sc2ncnc3sccc23)cc1	9.74 µM (active)
Cc1ccccc1-n1ncc2c([N+](=O)[O-])cc([N+](=O)[O-])cc21	2.16 µM (active)
O=C(OCn1ncc(Cl)c(Cl)c1=O)c1ccccc1Cl	> 100 µM (active)
CSc1nnc(NC(=O)c2nc(S(=O)(=O)Cc3cccc(C)c3)ncc2Cl)s1	44.7 µM (active)
Cc1ccc(C(=O)Oc2ccc([N+](=O)[O-])cc2)cc1S(=O)(=O)N1CCCCCC1	> 100 µM (active)
Cc1ccc2c(c1)c1c3n2CCN(C(=O)CCl)C3CCC1 (stereo not given)	8.43 µM (active)
Cc1ccc(C(=O)OCn2ncc(Cl)c(Cl)c2=O)cc1	> 100 µM (active)
Cc1ccc(CS(=O)(=O)c2ncc(Cl)c(C(=O)Nc3nnc(C(C)C)s3)n2)cc1	> 100 µM (active)
Cc1cc(C)c(S(=O)(=O)/N=C2\C=C(Nc3ccc(C(=O)O)cc3)C(=O)c3ccccc32)c(C)c1	> 100 µM (active)
Cc1[nH]n(-c2ccccc2)c(=O)c1C(C[N+](=O)[O-])c1ccc(F)cc1 (stereo not given)	32.8 µM (active)
C/C(=N\NC(=O)c1ccncc1)c1cc2ccccc2oc1=O	0.43 µM (active)

— ChEMBL document CHEMBL1201862, “PubChem BioAssay data set” (2004)
